PubChem BioAssay
The source made the active and inactive calls.

What was measured:
[1] = A549 cell viability effects, profiling panel, calcein-AM fluorescence, 48 h, basal (AID 1162); settings: higher = more signal
[2] = adipocyte viability effects, profiling panel, cell-based, 3T3-L1 adipocytes, calcein-AM fluorescence, 48 h, basal (AID 1163); settings: 3T3-L1 adipocytes viability, higher = more signal
[3] = HepG2 cell viability effects, profiling panel, calcein-AM fluorescence, 48 h, basal (AID 1164); settings: higher = more signal
[4] = MM1S cell viability effects, profiling panel, calcein-AM fluorescence, 48 h, basal (AID 1165); settings: higher = more signal;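 note: viability of MM1S multiple myeloma cells under basal unstimulated conditions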
[5] = basal RPMI8226 viability, no added stimulus, profiling panel, cell-based, calcein-AM fluorescence, 48 h, PK04 Diversity Set (AID 1166); settings: RPMI8226 myeloma viability, higher = more signal;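 note: cells grown under basal conditions without added stimulus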
[6] = basal HepG2 mitochondrial membrane potential changes, profiling panel, cell-based, JC-1 fluorescence, 24 h, 100 nL compound (AID 1167); settings: higher = more signal
[7] = basal 3T3-L1 adipocyte mitochondrial potential changes, profiling panel, cell-based, JC-1 fluorescence, 3T3-L1 adipocytes, 24 h, 100 nL compound (AID 1168); settings: JC-1 mitochondrial fluorescence, higher = more signal, called active from +8 up or from −8 down
[8] = basal RPMI8226 mitochondrial membrane potential changes, profiling panel, cell-based, JC-1 fluorescence, 24 h, 100 nL compound (AID 1169); settings: RPMI8226 myeloma, JC-1 mitochondrial potential fluorescence, higher = more signal
[9] = basal MM1S mitochondrial membrane potential changes, profiling panel, cell-based, JC-1 fluorescence, 24 h, 100 nL compound (AID 1170); settings: higher = more signal
[10] = A549 lung cancer cell viability effects, profiling panel, resazurin fluorescence, 24 h, PK04 Diversity Set (AID 1171); settings: higher = more signal, called active from +8 up or from −8 down
Note: test concentration not given here.

SMILES: CCCCCN1CC=CC23O[C@@H]4C=CCCOC(=O)C4[C@H]2C(=O)N(CCCCCO)[C@@H]3C1=O (stereo not given in full)
- z-score [1]: 0.0264
- z-score [2]: -1.3
- z-score [3]: 0.542
- z-score [4]: 1.8
- z-score [5]: 1.74
- z-score [6]: 0.301
- z-score [7]: -0.0303 (inactive)
- z-score [8]: 0.159
- z-score [9]: -0.849
- z-score [10]: 0.26 (inactive)

SMILES: CN(C)C(=O)[C@]1(Cc2ccccc2N=[N+]=[N-])N=C(c2ccc(OCCCO)cc2)O[C@@H]1c1ccccc1N=[N+]=[N-]
- z-score [1]: 0.03
- z-score [2]: 0.899
- z-score [3]: -0.468
- z-score [4]: -3.3
- z-score [5]: -3.67
- z-score [6]: 1.53
- z-score [7]: 1.41 (inactive)
- z-score [8]: -0.946
- z-score [9]: -1.8
- z-score [10]: -2.16 (inactive)

SMILES: COC(=O)[C@@]1(Cc2ccc(OC)cc2)[C@H]2c3cc(C(=O)N(C)C)n(C)c3C[C@H]2CN1C(=O)c1ccccc1
- z-score [1]: -1.37
- z-score [2]: 0.288
- z-score [3]: -1.7
- z-score [4]: -2.27
- z-score [5]: -2.47
- z-score [6]: 2.66
- z-score [7]: -0.536 (inactive)
- z-score [8]: -0.701
- z-score [9]: -1.17
- z-score [10]: -0.482 (inactive)

SMILES: COC(=O)[C@@]1(Cc2ccc(OC)cc2)[C@H]2c3cc(C(=O)N(C)C)n(CCc4ccccn4)c3C[C@H]2CN1C(=O)c1ccccc1
- z-score [1]: -0.982
- z-score [2]: -0.812
- z-score [3]: -0.173
- z-score [4]: -1.19
- z-score [5]: -2.59
- z-score [6]: -0.0203
- z-score [7]: -1.04 (inactive)
- z-score [8]: -0.772
- z-score [9]: -1.35
- z-score [10]: -0.735 (inactive)

SMILES: CCOC(=O)C[C@H]1[C@H](OC(=O)c2ccc(C(=O)c3ccccc3)cc2)[C@@H](NC(=O)CC(C)C)c2cc(OCCCO)ccc2N1C(=O)c1ccc2ccccc2n1
- z-score [1]: 0.713
- z-score [2]: -0.177
- z-score [3]: 0.592
- z-score [4]: 0.143
- z-score [5]: 0.263
- z-score [6]: 2.53
- z-score [7]: 1.59 (inactive)
- z-score [8]: 0.944
- z-score [9]: -0.67
- z-score [10]: 0.59 (inactive)

SMILES: C=CCOC(=O)[C@H]1[C@@H]2C(=O)O[C@@H](c3ccccc3)[C@@H](c3ccccc3)N2[C@@H](c2ccc(OCCOC(=O)[C@@H]3C[C@@H]4C(=O)N[C@@H](CC(C)C)C(=O)N4[C@@H]3c3ccc(O)cc3)cc2)[C@]12C(=O)Nc1ccccc12
- z-score [1]: -1.02
- z-score [2]: 0.385
- z-score [3]: -0.529
- z-score [4]: -0.206
- z-score [5]: 0.162
- z-score [6]: -1.89
- z-score [7]: 0.0514 (inactive)
- z-score [8]: -0.89
- z-score [9]: -0.836
- z-score [10]: 0.414 (inactive)

SMILES: CC(C)=CCCC(C)=CC(O)C1C=CC2C(=O)N(C)C(=O)C2N1Nc1ccccc1 (stereo not given)
- z-score [1]: -1.81
- z-score [2]: -1.39
- z-score [3]: -1.35
- z-score [4]: -2.56
- z-score [5]: -4.09
- z-score [6]: -2.66
- z-score [7]: 1.29 (inactive)
- z-score [8]: -0.934
- z-score [9]: -1.34
- z-score [10]: 0.597 (inactive)

SMILES: C=C[C@@H](COC(=O)OC(C)(C)C)N(Cc1ccc(OC)cc1)S(=O)(=O)c1ccc(Br)cc1
- z-score [1]: 1.39
- z-score [2]: 0.332
- z-score [3]: -0.002
- z-score [4]: -3.08
- z-score [5]: -1.36
- z-score [6]: -0.997
- z-score [7]: -0.239 (inactive)
- z-score [8]: -0.525
- z-score [9]: 0.101
- z-score [10]: 1.74 (inactive)

SMILES: C=C[C@H](CO[Si](CC)(CC)CC)N(Cc1ccc(OC(C)=O)c(OC)c1)S(=O)(=O)c1ccc(Br)cc1
- z-score [1]: -0.217
- z-score [2]: 0.327
- z-score [3]: -4.67
- z-score [4]: -3.23
- z-score [5]: -4.32
- z-score [6]: -1.25
- z-score [7]: 1.07 (inactive)
- z-score [8]: -1.1
- z-score [9]: -1.84
- z-score [10]: -0.18 (inactive)

SMILES: CC(C)NC(=O)[C@@H]1c2ccccc2C(=O)N(C2Cc3ccccc3C2)[C@H]1c1ccc(CO)cc1
- z-score [1]: 1.54
- z-score [2]: -0.27
- z-score [3]: 1.22
- z-score [4]: 0.543
- z-score [5]: 0.982
- z-score [6]: 3.83
- z-score [7]: 0.976 (inactive)
- z-score [8]: 0.459
- z-score [9]: -0.096
- z-score [10]: 1.81 (inactive)

SMILES: CC#CC(=O)Oc1ccccc1C=CC(=O)OCC
- z-score [1]: -1.54
- z-score [2]: -0.228
- z-score [3]: -0.749
- z-score [4]: -3.27
- z-score [5]: -2.23
- z-score [6]: -0.739
- z-score [7]: 0.161 (inactive)
- z-score [8]: 0.849
- z-score [9]: -0.259
- z-score [10]: 1.5 (inactive)

SMILES: CCCC[C@@H]1C[C@H]1[C@@H](NC(=O)c1ccccc1)c1ccc(C(=O)OC)cc1
- z-score [1]: -0.992
- z-score [2]: -0.334
- z-score [3]: -0.197
- z-score [4]: -1.2
- z-score [5]: -2.68
- z-score [6]: -2.55
- z-score [7]: -1.18 (inactive)
- z-score [8]: 0.461
- z-score [9]: -1.12
- z-score [10]: 0.571 (inactive)

SMILES: COC(=O)[C@@]1(Cc2ccc(OC)cc2)[C@H]2c3cc(C(=O)N(C)C)n(Cc4ccccn4)c3C[C@H]2CN1C(=O)c1ccccc1
- z-score [1]: -0.865
- z-score [2]: 0.626
- z-score [3]: -0.319
- z-score [4]: -0.684
- z-score [5]: -1.31
- z-score [6]: 2.05
- z-score [7]: -1.46 (inactive)
- z-score [8]: 0.155
- z-score [9]: 0.016
- z-score [10]: -0.793 (inactive)

SMILES: CN(C)CCCC[C@@H]1NC(=O)[C@H]2C[C@@H](C(=O)NCCCCCCN)[C@@H](c3ccc(O)cc3)N2C1=O
- z-score [1]: 0.168
- z-score [2]: 0.526
- z-score [3]: -0.0064
- z-score [4]: -0.314
- z-score [5]: 0.226
- z-score [6]: -0.878
- z-score [7]: 0.862 (inactive)
- z-score [8]: -0.128
- z-score [9]: 0.119
- z-score [10]: 0.286 (inactive)

SMILES: C=CCN1C(=O)[C@]2(O[C@H](CCn3cc([C@H](O)c4ccccc4)nn3)[C@@H]([Si](C)(C)c3ccc(OC)cc3)[C@@H]2C)c2ccccc21
- z-score [1]: -0.366
- z-score [2]: 0.76
- z-score [3]: -1.85
- z-score [4]: -2.65
- z-score [5]: -4.3
- z-score [6]: -0.97
- z-score [7]: 0.203 (inactive)
- z-score [8]: -0.953
- z-score [9]: -2.26
- z-score [10]: -1.75 (inactive)

SMILES: CO[C@H]1O[C@H](CO)[C@@H](OC(=O)Nc2ccccc2)[C@H](OC(=O)Nc2ccccc2)[C@@H]1OC(=O)Nc1ccccc1
- z-score [1]: -1.36
- z-score [2]: 0.875
- z-score [3]: -1.68
- z-score [4]: -1.81
- z-score [5]: -1.98
- z-score [6]: -0.523
- z-score [7]: 0.348 (inactive)
- z-score [8]: -1.07
- z-score [9]: 0.0816
- z-score [10]: -2.01 (inactive)
